Hits are enriched below; roughly 4.7% of the tested compounds scored in any of these assays.
D1 agonist: Allosteric Agonists of the Human D1 Dopamine Receptor: qHTS; 1% of 360,000 active; D(1A) dopamine receptor (Homo sapiens), P21728; HEK293 T-REx D1 cells, calcium flux, agonist mode; activation, % at 2 µM; further: 0% is about no effect
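Tetracycline-induced HEK293 TREx D1 cells, force-coupled to calcium signalling, were dye-loaded with a no-wash calcium kit. Compound was pin-added after a 10 s baseline. Fluorescence was read kinetically at 1 cycle/s for 180 s, with calcium rises flagged as agonism.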
D1 antag: Antagonist of Human D 1 Dopamine Receptor: qHTS. D(1A) dopamine receptor (Homo sapiens), P21728. HEK293 TREx D1 cells, calcium flux, dopamine EC80; hits give low values. activity change, negative = inhibition, % at 10 µM. 3.2% of 360,000 active; in the data active means activity change below about -30%; further: on the % scale 0 is the no-effect control and ±100 the full control effect
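Cells carrying a force-coupled, tetracycline-inducible human D1 receptor report calcium flux. Each well gets a 10 s baseline, compound with 180 s monitoring, then an EC80 dopamine stimulus with a second 180 s kinetic read.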
D1 PAM: Potentiators of Human D1 Dopamine Receptor: qHTS; 0.036% of 360,000 active; AID 504651, 2011; potentiation, % at 10 µM; D(1A) dopamine receptor (Homo sapiens), P21728; HEK293 TREx D1 cells, calcium flux, dopamine EC20 potentiation; in the data active means potentiation above about 30%; further: 0% is about no effect
TRHR agonist-1: qHTS for Small Molecule Agonists and Allosteric Enhancers of Human TRH Receptor: Primary Screen for Agonists | Thyrotropin-releasing hormone receptor (Homo sapiens), P34981 | TRHR cells, calcium flux fluo-8, FDSS agonist mode | activation, % at 2 µM | 0.18% of 360,000 active; further: 0% is about no effect
Target sequence (P34981 whole entry, looked up): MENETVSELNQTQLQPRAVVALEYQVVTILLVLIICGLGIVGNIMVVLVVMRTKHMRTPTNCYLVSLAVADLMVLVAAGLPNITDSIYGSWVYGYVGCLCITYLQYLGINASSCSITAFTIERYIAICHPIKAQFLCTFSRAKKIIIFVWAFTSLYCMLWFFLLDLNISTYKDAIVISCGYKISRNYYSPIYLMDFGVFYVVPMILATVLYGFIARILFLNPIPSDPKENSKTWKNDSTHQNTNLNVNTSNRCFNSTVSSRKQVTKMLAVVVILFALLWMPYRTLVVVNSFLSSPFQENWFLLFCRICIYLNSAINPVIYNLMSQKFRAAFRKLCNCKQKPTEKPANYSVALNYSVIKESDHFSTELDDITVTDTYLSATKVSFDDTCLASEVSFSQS
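Read-out: compound-evoked intracellular calcium rise in TRHR cells, fluo-8 dye, kinetic FDSS fluorescence at 1 s/cycle following a 10-cycle baseline. Cells cultured overnight before dye loading (30 min–1.5 h, RT).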
TRHR enhancer-1: qHTS for Small Molecule Agonists and Allosteric Enhancers of Human TRH Receptor: Primary Screen for Enhancers. enhancement, % at 2 µM. Thyrotropin-releasing hormone receptor (Homo sapiens), P34981. 0.66% of 360,000 active. TRHR cells, fluo-8 calcium fluorescence, EC20 TRH enhancement; in the data active means enhancement above about 30%; further: 0% is about no effect
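TRHR-expressing cells loaded with fluo-8 calcium dye were read kinetically (ex 480/em 530) during compound addition, then stimulated with an EC20 of TRH (10 nM final). Enhancement of the Gq-mediated intracellular calcium response was scored.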
TRHR enhancer-2: qHTS for Small Molecule Agonists and Allosteric Enhancers of Human TRH Receptor: Confirmation Screen for Enhancers. shares compounds with TRHR enhancer-1. TRH receptor cell assay, enhancer confirmation qHTS. activity change, negative = inhibition, % at 46.1 µM. 970 tested, under 10 active; active means well fitted curve in the direction sought with a large enough effect; inconclusive means small, poorly fitted or top-dose-only effect, or another doubt; inactive means no such curve, though single readings can be large; an effect the other way counts as inactive or inconclusive;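 further: compound effect scored on response to added TRH at EC20 of 10 nM; 0% is about no effect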
TRHR agonist-2: qHTS for Small Molecule Agonists and Allosteric Enhancers of Human TRH Receptor: Confirmation Screen for Agonists. TRHR-expressing cells, agonist activation read-out. shares compounds with TRHR enhancer-1. AID 493078, 2011. Potency, µM (doses to about 46.1 µM), without a hit: top-dose activation, hits mostly activators. 8% of 970 active; active means well fitted curve in the direction sought with a large enough effect; inconclusive means small, poorly fitted or top-dose-only effect, or another doubt; inactive means no such curve, though single readings can be large; an effect the other way counts as inactive or inconclusive; further: potency means the concentration at half of the fitted maximal effect; 0% is about no effect; nearly all actives have a fitted effect of over 75% in size
An asterisk follows results filed as active; ? = inconclusive; . = no result shown. Unless noted, no stated cut-off is given here; in the data, active means activation above about 30%; inactive means the rest.

SMILES	D1 agonist	D1 antag	D1 PAM	TRHR agonist-1	TRHR enhancer-1	TRHR enhancer-2	TRHR agonist-2
Cc1oc(-c2ccc(Cl)cc2)nc1CN1CCC(C(=O)NCCCN2CCCC2=O)CC1	2	3	-5	0	-3	.	.
Cc1ccc2c(c1)[nH]c1c(N3CCN(Cc4ccccc4)CC3)ncnc12	-1	-17	-1	0	18	.	.
COc1ccccc1OCc1ccc(C(=O)Nc2ccc(C)c(C)c2)o1	1	-20	4	0	-1	.	.
COc1cc(/C=C(\C#N)c2nc3ccccc3n2C)cc(OC)c1O	64*	1	-4	119*	17	-1	18µM*
O=C(CNC(=O)c1ccccc1)NC1(C(=O)NC2CCCCC2)CCCCC1	3	8	5	1	53*	-16	-1%
Cc1ccc(-c2nc3sc(CCNC(=O)c4ccco4)c(C)n3n2)cc1	0	.	-2	0	5	.	.
Cc1csc2nc(COC(=O)c3ccccc3NC(=O)COc3ccccc3F)cc(=O)n12	4	4	0	0	9	.	.
O=[N+]([O-])c1ccc(N2CCN(c3ccc(F)cc3)CC2)cc1	1	-11	1	1	-1	.	.
COc1ccc(-c2cc(C(F)(F)F)nc(SCC(=O)NCc3ccc(Cl)cc3)n2)cc1	3	7	-2	2	60*	-4	3%
COc1ccccc1C(=O)Nc1ccnn1C1CCN(C/C=C/c2ccc(F)cc2)CC1	23	-32*	-2	-1	47*	2	1%
Clc1ccc(-c2nnc3n2CCCCS3)cc1	1	-7	-3	0	-1	.	.
CC(=O)N1CC(C)Oc2ccc(S(=O)(=O)NC(CC(=O)O)c3ccccc3)cc21 (stereo not drawn)	4	-22	-12	1	44*	-6	-1%
COc1cc(CN2CCNC(=O)C2CC(=O)NC2CCCC2)cc(OC)c1 (stereo not drawn)	-1	0	-2	1	58*	-7	0%
Nc1ccc(C(=O)OCC(=O)NC(=O)c2ccccc2)cc1[N+](=O)[O-]	8	-2	3	4	55*	-5	6%
O=C(Nn1cnnc1)c1cccc(S(=O)(=O)N2CCOCC2)c1	7	1	0	102*	5	5	-1%
CN(C)CCSc1nc(-c2ccccc2)nc2c1COC(C)(C)C2	2	.	-4	0	46*	1	2%
CCC(C)NC(=O)c1cc2c(=O)n(CC)c3ccccc3c2s1 (stereo not drawn)	2	4	-9	-1	58*	-5	2%
CCCN1C(=O)/C(=C/c2ccc(N3CCOCC3)cc2)NC1=S	132*	5	-1	48*	13	?	16µM*
Cc1ccc(C(=O)CN2C(=O)NC3(CCc4ccccc43)C2=O)s1 (stereo not drawn)	-1	14	-1	-1	58*	-2	-1%
COC1=C/C(=C/c2c(N)n3nc(CC(=O)N4CCCC4)sc3nc2=O)C=CC1=O	16	12	-3	14	-1	.	.
O=C(CNCc1ccccc1Cl)Nc1ccc(C(=O)N2CCCCC2)cc1	28	-8	-3	-1	41*	0	-1%
COc1ccc(OC)c(/C=C2\NC(=O)NC2=O)c1	4	2	13	-1	-2	.	.
CC(C)CCNC(=O)CCn1c(=S)oc2ccccc21	0	-9	-6	0	53*	0	2%
CCCCOc1ccc(C(=O)Nc2cc(-c3cn4cccnc4n3)ccc2OC)cc1	0	13	-1	-1	1	.	.
O=c1c2oc3ccccc3c2n(Cc2ccccc2Cl)c(=O)n1Cc1ccco1	-1	-6	-1	-2	4	.	.
SMILES	D1 agonist	D1 antag	D1 PAM	TRHR agonist-1	TRHR enhancer-1	TRHR enhancer-2	TRHR agonist-2
O=C(NCNC(=O)c1ccccc1)c1ccccc1	1	-19	-5	0	0	.	.
Nn1c(N2CCCCC2)nc2ccccc21	2	22	9	0	71*	-1	4%
O=C(CSc1ccc(Br)cc1)N1CCN(C(=O)c2ccco2)CC1	3	-26	-5	-1	60*	-3	0%
O=S(=O)(NCC1CCCO1)c1ccc(Cl)cc1 (stereo not drawn)	4	-4	0	0	46*	-2	1%
Oc1ccccc1Nc1nc(NCc2ccccc2)c2ccccc2n1	1	4	4	0	1	.	.
c1coc(-c2ccnc3ncnn23)c1	5	2	-3	-1	49*	-5	-1%
O=Cc1c(NCc2ccco2)nc2ccccn2c1=O	0	-1	-3	0	46*	-7	4%
COc1ccc(C(=O)OCC(=O)NCC2CCCCC2)cc1F	5	2	2	-1	41*	3	1%
Cc1cccc(NC(=O)C(c2ccccc2)N2Cc3ccccc3C2=O)c1C (stereo not drawn)	-2	-12	0	2	3	.	.
CCn1nc(C)c2c(-c3ccccc3)cc(=O)n(C(C)C(=O)NCc3ccccc3OC)c21 (stereo not drawn)	7	-3	-4	0	-4	.	.
CCOC(=O)C1=C(COC(=O)Cc2ccc(Cl)cc2)NC(=O)NC1C (stereo not drawn)	3	3	.	1	0	.	.
O=C(N/N=C/c1ccc(OCc2cnc(Cl)s2)cc1)c1ccncc1	16	-33*	-5	0	50*	1	2%
Cc1cccc(N2CCN(C(=O)NC3CCCCC3)CC2C)c1 (stereo not drawn)	3	-20	2	0	42*	-9	2%
CCOc1ccc(CCNC(=O)c2ccc3[nH]c(C)c(C)c3c2)cc1	3	-14	-5	-1	-4	.	.

Source: PubChem BioAssay (National Center for Advancing Translational Sciences (NCATS))
